# PubChem BioAssay
# “And” between values parts separate entries of the source, which are not always exact repeats. Equal values may be shown once. The source made the active and inactive calls.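 How the source made its calls, unless noted: active means normalized viability below 100% at a tested concentration; inactive means the rest.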
# Legend:
# [1] = signal quenchers or enhancers, Cy5 substrate/SSB – biochemical, NIH Clinical Collection, E. coli SSB, artefact control for HCV NS3 helicase inhibitor project (AID 743268; call rule not given here); details: Cy5-oligo bound E. coli SSB, fluorescence interference
# [2] = system: Hepatitis C virus NS3 helicase; test: blockers of NS3h binding to DNA – biochemical, fluorescence polarization, NIH Clinical Collection, primary screen (AID 743270; call rule not given here); details: NS3 helicase binding to Cy5-dT15 DNA, stronger effect = higher value, concentration not given here
# [3] = target: Single-stranded DNA-binding protein (Escherichia coli (strain K12)) (UniProt P0AGE0); test: SSB-ssDNA binding inhibitors – biochemical, fluorescence polarization, NIH Clinical Collection, counter-screen for HCV NS3 helicase inhibitor project (AID 743271; in the data active means inhibition above about 28%); details: E. coli SSB-DNA binding, stronger effect = higher value, concentration not given here
# [4] = compounds distorting NS3 helicase fluorescence signal – biochemical, NIH Clinical Collection, artefact control for HCV NS3 helicase inhibitor project (AID 743272; call rule not given here;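 further: HCV NS3 helicase with a Cy5 labelled single stranded DNA probe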); details: fluorescence interference counterscreen, HCV NS3 helicase assay; stronger effect = lower value
# [5] = target: 6-phosphogluconate dehydrogenase, decarboxylating (Homo sapiens) (UniProt P52209); test: inhibition of human phosphogluconate dehydrogenase – biochemical, recombinant enzyme, NADPH absorbance, primary screen (AID 1159550;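 active means at least 20% inhibition of 6-phosphogluconate dehydrogenase activity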); details: recombinant 6PGD, NADPH absorbance 341 nm; at 10 µM; stronger effect = higher value
# [6] = modulation of C. elegans fzo-1 (AID 1259413; call rule not given here;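 further: fzo-1 mutant C. elegans worms in liquid wells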); details: C. elegans fzo-1 modulator screen, mean read-out; stronger effect = higher value
# [7] = EMT-state selective cytotoxicity in co-culture – imaging, PC-3E GFP, TEM4-18 mCherry, primary screen (AID 1345086;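 active means compounds killing one labelled cell type while sparing the other, by normalised counts and ratio limits, not self-fluorescent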;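 on all read-outs here: cells exposed to compound for 72 h before imaging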;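 on red/green cell ratio (normalised): normalised mesenchymal count divided by normalised epithelial count so high means epithelial killing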); details: PC-3E GFP / TEM4-18 mCherry co-culture, imaging cell counts, at 1 µM; for red/green cell ratio (normalised): actives lie on both sides, counts scaled to control wells, 1 = unselective
# [8] = MELAS cybrid and Rieske KO viability enhancers – cell-based, MELAS cybrids, Rieske KO mouse fibroblasts, CellTiter-Glo, primary screen (AID 1508586;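 active means mean z-score across replicates of 1.96 or higher in either the MELAS or the Rieske mutant cell line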;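 further: z relative to plate mean and SD of compound and empty wells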); details: low glucose
# [9] = drug combination growth inhibition, ovarian cancer – cell-based, oncology-focused library, rucaparib conditional, profiling panel (AID 1508598); details: patient-derived ovarian cancer cells, CellTiter-Glo viability, 144 h, stronger effect = lower value
# [10] = target: NAD(+) hydrolase SARM1 (Homo sapiens) (UniProt Q6SZW1); test: blocking NAD cleavage by SARM1 SAM-TIR – cell lysate, NAD-Glo luminescence (AID 1508614;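 active means compound whose remaining NAD level is above about 45 nM, limit read from the data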); details: SAM-TIR HEK293T lysate NADase, at 1 µM, stronger effect = higher value
# [11] = target: Mitogen-activated protein kinase 7 (Homo sapiens) (UniProt Q13164); test: Gal4-ERK5 driven luciferase induction – cell-based, HTS, primary screen (AID 1508626;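 active means luciferase signal above three times the same-plate solvent-only control wells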;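 further: luciferase driven by Gal4-ERK5 fusion binding five Gal4 sites before minimal TATA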); details: HeLa Gal4-ERK5 transactivation, 18 h, at 5 µM, stronger effect = higher value
# [12] = galactose survival enhancers in mitochondrial complex I cybrids – cell-based, galactose medium, ATP luminescence, primary screen (AID 1645843;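 active means z-score of at least 1.8 in each of two replicates, scored against plate mean and spread of sample wells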;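 further: positive z means more ATP and so rescue of galactose-driven cybrid death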); details: complex I mutant cybrid cells, 72 h, stronger effect = higher value
# [13] = system: F380Y; test: BK channel mutant inhibitors and activators – cell-based, U2OS BacMam, thallium flux, beta subunits, selectivity assay, profiling panel (AID 1259406;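 active means thallium flux through the channel raised or lowered by more than 3 SD from vehicle-only wells, actives on both sides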;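 further: initial slope of Thallos dye fluorescence rise after thallium is added; log ratio against the mean of 0.3% DMSO vehicle wells on the same plate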); details: U2OS BacMam BK variants, at 30 µM
# [14] = system: F380Y/beta2Delta; test: as above; details: U2OS BacMam BK variants, at 30 µM
# [15] = target: Calcium-activated potassium channel subunit alpha-1 (Homo sapiens) + Leucine-rich repeat-containing protein 26 (Homo sapiens) (UniProt Q12791+Q2I0M4); test: as above; details: U2OS BacMam BK variants, F380Y/Slo1WT/gamma1, at 30 µM
# [16] = system: R275C; test: as above; details: U2OS BacMam BK variants, at 30 µM
# [17] = system: R275C/beta1; test: as above; details: U2OS BacMam BK variants, at 30 µM
# [18] = system: R275C/beta2Delta; test: as above; details: U2OS BacMam BK variants, at 30 µM
# [19] = measured here: epithelial PC-3E GFP cell survival
# [20] = measured here: mesenchymal TEM4-18 mCherry cell survival
# [21] = MELAS cybrid survival, CellTiter-Glo 48 h, stronger effect = higher value
# [22] = Rieske KO mouse fibroblast survival, CellTiter-Glo 72 h
# Sequence of 6-phosphogluconate dehydrogenase, decarboxylating (Homo sapiens) (P52209 whole entry, looked up): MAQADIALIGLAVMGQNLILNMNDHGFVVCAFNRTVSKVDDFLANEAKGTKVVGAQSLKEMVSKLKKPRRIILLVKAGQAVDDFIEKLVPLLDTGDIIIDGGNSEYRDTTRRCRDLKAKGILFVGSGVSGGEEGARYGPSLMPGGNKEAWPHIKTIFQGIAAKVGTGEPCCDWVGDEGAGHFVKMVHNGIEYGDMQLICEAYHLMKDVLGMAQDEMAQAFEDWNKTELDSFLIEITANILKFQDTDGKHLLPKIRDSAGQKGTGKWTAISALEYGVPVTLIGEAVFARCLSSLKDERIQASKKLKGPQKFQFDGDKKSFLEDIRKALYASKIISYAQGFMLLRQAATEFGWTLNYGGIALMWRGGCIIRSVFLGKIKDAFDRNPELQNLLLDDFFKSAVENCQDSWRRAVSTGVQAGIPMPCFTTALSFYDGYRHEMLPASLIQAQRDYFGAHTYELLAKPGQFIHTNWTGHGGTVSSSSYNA
# Sequence of NAD(+) hydrolase SARM1 (Homo sapiens) (Q6SZW1 whole entry, looked up, the tested form may be a part): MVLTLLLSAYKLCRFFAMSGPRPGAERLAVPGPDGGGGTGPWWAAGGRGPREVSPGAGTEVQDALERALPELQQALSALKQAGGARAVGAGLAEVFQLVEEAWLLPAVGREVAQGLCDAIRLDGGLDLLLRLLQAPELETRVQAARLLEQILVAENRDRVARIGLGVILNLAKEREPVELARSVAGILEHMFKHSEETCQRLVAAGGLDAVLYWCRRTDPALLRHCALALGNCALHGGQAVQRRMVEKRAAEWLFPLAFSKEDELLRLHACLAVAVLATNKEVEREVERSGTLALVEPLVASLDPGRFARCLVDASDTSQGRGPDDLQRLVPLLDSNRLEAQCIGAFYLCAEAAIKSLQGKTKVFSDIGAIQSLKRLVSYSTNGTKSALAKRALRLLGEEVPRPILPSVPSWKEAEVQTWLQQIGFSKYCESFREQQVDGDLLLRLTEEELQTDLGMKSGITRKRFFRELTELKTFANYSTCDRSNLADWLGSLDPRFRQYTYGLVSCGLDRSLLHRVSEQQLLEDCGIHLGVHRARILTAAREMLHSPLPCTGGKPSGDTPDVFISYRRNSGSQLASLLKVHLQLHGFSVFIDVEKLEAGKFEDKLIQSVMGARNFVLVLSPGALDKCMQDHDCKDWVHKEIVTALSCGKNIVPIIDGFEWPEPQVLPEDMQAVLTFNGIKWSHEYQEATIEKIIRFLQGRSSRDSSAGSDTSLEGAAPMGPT
# Sequence of Calcium-activated potassium channel subunit alpha-1 (Homo sapiens) + Leucine-rich repeat-containing protein 26 (Homo sapiens) (Q2I0M4 whole entry, looked up, one chain of several): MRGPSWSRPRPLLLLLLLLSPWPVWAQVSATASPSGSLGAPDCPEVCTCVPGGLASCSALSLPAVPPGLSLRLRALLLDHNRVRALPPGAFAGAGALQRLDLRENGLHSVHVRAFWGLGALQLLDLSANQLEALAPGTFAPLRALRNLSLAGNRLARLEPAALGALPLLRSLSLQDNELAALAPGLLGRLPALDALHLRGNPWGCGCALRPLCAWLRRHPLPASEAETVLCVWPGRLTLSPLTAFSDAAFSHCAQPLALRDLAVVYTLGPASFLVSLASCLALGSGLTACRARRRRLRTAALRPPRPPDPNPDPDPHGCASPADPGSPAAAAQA
# Sequence of Mitogen-activated protein kinase 7 (Homo sapiens) (Q13164 whole entry, looked up, the tested form may be a part): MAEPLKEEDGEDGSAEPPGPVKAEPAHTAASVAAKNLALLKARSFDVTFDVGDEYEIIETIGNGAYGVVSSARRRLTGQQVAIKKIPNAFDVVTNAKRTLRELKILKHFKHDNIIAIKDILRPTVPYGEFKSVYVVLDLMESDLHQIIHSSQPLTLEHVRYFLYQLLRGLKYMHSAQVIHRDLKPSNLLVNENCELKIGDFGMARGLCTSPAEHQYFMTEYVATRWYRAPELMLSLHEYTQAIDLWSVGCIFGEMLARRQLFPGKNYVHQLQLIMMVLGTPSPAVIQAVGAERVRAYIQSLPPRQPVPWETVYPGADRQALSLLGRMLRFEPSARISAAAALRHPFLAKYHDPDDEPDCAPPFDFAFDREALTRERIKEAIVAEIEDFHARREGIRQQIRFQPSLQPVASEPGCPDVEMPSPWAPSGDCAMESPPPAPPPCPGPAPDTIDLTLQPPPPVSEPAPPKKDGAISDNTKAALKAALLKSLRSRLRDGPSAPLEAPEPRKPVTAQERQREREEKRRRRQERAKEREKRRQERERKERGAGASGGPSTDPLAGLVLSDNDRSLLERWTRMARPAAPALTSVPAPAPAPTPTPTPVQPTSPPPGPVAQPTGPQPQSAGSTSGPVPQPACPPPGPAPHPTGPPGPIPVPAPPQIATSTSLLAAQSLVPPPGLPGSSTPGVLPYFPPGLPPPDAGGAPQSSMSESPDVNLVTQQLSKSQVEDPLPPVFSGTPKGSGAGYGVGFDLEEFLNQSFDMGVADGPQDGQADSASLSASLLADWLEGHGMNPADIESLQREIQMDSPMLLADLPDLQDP
compound,measurement,setting,value
CN(C)c1nc(N(C)C)nc(N(C)C)n1,fluorescence ratio,[1],1.08 (inactive)
same,inhibition,[2],-2.27% (inactive)
same,inhibition,[3],1.81% (inactive)
same,fluorescence ratio,[4],0.99 (inactive)
same,inhibition,[5],11.2% (inactive)
same,mean signal,[6],270 (inactive)
same,red/green cell ratio (normalised),[7],1.11 (inactive)
same,normalised cell number,[7]; [19],0.98
same,normalised cell number,[7]; [20],1.08
same,z-score,[8]; [21],-0.405 (inactive) and 0.759 (inactive) and 0.19 (inactive)
same,z-score,[8]; [22],0.906 and 0.36 and 0.155
same,viability,"[9]; at 0.000305 µM, OCI-C5x cells, with rucaparib 10 µM, 100% = cells with rucaparib alone",108% (inactive)
same,viability,"[9]; at 0.000305 µM, OCI-C5x cells, without rucaparib",98.3% (active)
same,viability,"[9]; at 0.000305 µM, OCI-P5x cells, with rucaparib 20 µM, 100% = cells with rucaparib alone",95.7% (active)
same,viability,"[9]; at 0.000305 µM, OCI-P5x cells, without rucaparib",87% (active)
same,viability,"[9]; at 0.00122 µM, OCI-C5x cells, with rucaparib 10 µM, 100% = cells with rucaparib alone",112% (inactive)
same,viability,"[9]; at 0.00122 µM, OCI-C5x cells, without rucaparib",100% (inactive)
same,viability,"[9]; at 0.00122 µM, OCI-P5x cells, with rucaparib 20 µM, 100% = cells with rucaparib alone",95.8% (active)
same,viability,"[9]; at 0.00122 µM, OCI-P5x cells, without rucaparib",89% (active)
same,viability,"[9]; at 0.00488 µM, OCI-C5x cells, with rucaparib 10 µM, 100% = cells with rucaparib alone",120% (inactive)
same,viability,"[9]; at 0.00488 µM, OCI-C5x cells, without rucaparib",101% (inactive)
same,viability,"[9]; at 0.00488 µM, OCI-P5x cells, with rucaparib 20 µM, 100% = cells with rucaparib alone",101% (inactive)
same,viability,"[9]; at 0.00488 µM, OCI-P5x cells, without rucaparib",92.4% (active)
same,viability,"[9]; at 0.0195 µM, OCI-C5x cells, with rucaparib 10 µM, 100% = cells with rucaparib alone",113% (inactive)
same,viability,"[9]; at 0.0195 µM, OCI-C5x cells, without rucaparib",100% (inactive)
same,viability,"[9]; at 0.0195 µM, OCI-P5x cells, with rucaparib 20 µM, 100% = cells with rucaparib alone",102% (inactive)
same,viability,"[9]; at 0.0195 µM, OCI-P5x cells, without rucaparib",96.6% (active)
same,viability,"[9]; at 0.0781 µM, OCI-C5x cells, with rucaparib 10 µM, 100% = cells with rucaparib alone",110% (inactive)
same,viability,"[9]; at 0.0781 µM, OCI-C5x cells, without rucaparib",101% (inactive)
same,viability,"[9]; at 0.0781 µM, OCI-P5x cells, with rucaparib 20 µM, 100% = cells with rucaparib alone",103% (inactive)
same,viability,"[9]; at 0.0781 µM, OCI-P5x cells, without rucaparib",106% (inactive)
same,viability,"[9]; at 0.313 µM, OCI-C5x cells, with rucaparib 10 µM, 100% = cells with rucaparib alone",107% (inactive)
same,viability,"[9]; at 0.313 µM, OCI-C5x cells, without rucaparib",108% (inactive)
same,viability,"[9]; at 0.313 µM, OCI-P5x cells, with rucaparib 20 µM, 100% = cells with rucaparib alone",108% (inactive)
same,viability,"[9]; at 0.313 µM, OCI-P5x cells, without rucaparib",99.9% (active)
same,viability,"[9]; at 1.25 µM, OCI-C5x cells, with rucaparib 10 µM, 100% = cells with rucaparib alone",96.8% (active)
same,viability,"[9]; at 1.25 µM, OCI-C5x cells, without rucaparib",67.8% (active)
same,viability,"[9]; at 1.25 µM, OCI-P5x cells, with rucaparib 20 µM, 100% = cells with rucaparib alone",78.5% (active)
same,viability,"[9]; at 1.25 µM, OCI-P5x cells, without rucaparib",28.8% (active)
same,viability,"[9]; at 5 µM, OCI-C5x cells, with rucaparib 10 µM, 100% = cells with rucaparib alone",109% (inactive)
same,viability,"[9]; at 5 µM, OCI-C5x cells, without rucaparib",97.9% (active)
same,viability,"[9]; at 5 µM, OCI-P5x cells, with rucaparib 20 µM, 100% = cells with rucaparib alone",107% (inactive)
same,viability,"[9]; at 5 µM, OCI-P5x cells, without rucaparib",98.6% (active)
same,remaining NAD,[10],10 nM (inactive)
same,luciferase signal,[11],40 AU (inactive)
same,z-score,[12],0.975 (inactive) and 0.76 (inactive) and 0.825 (inactive)
same,log fold change Tl+ flux,[13],0.0102 (inactive)
same,log fold change Tl+ flux,[14],0.00703 (inactive)
same,log fold change Tl+ flux,[15],0.0168 (inactive)
same,log fold change Tl+ flux,[16],-0.00384 (inactive)
same,log fold change Tl+ flux,[17],-0.054 (inactive)
same,log fold change Tl+ flux,[18],-0.0096 (inactive)
CC(C)NCC(O)COc1ccc(CC(N)=O)cc1 (stereo unspecified),fluorescence ratio,[1],1.03 (inactive)
same,inhibition,[2],-0.45% (inactive)
same,inhibition,[3],0.29% (inactive)
same,fluorescence ratio,[4],0.98 (inactive)
same,inhibition,[5],-17.1% (inactive)
same,mean signal,[6],244 (inactive)
same,red/green cell ratio (normalised),[7],0.99 (inactive)
same,normalised cell number,[7]; [19],1.11
same,normalised cell number,[7]; [20],1.09
same,z-score,[8]; [21],-0.4 (inactive)
same,z-score,[8]; [22],-0.19
same,remaining NAD,[10],10 nM (inactive)
same,luciferase signal,[11],52 AU (inactive)
same,log fold change Tl+ flux,[13],-0.0247 (inactive)
same,log fold change Tl+ flux,[14],0.00577 (inactive)
same,log fold change Tl+ flux,[15],-0.00874 (inactive)
same,log fold change Tl+ flux,[16],-0.00467 (inactive)
same,log fold change Tl+ flux,[17],0.0259 (inactive)
same,log fold change Tl+ flux,[18],-0.0455 (inactive)
